Out of some 340,000 compounds screened, about 12,000 (3.5%) were called active. Where a call stands in place of a potency, no number is given. About 18% were inconclusive and are not listed. The sample holds actives, similar compounds and a random draw of the others, so the mix is not that of the screen. The call rests on the fitted dose curve; in most records, active means well fitted inhibition curve with a large enough effect; inconclusive means small, poorly fitted or top-dose-only effect, or another doubt; inactive means no such curve, though single readings can be large or run the other way.

Here are results for 29 compounds from PubChem BioAssay AID651820 (National Center for Advancing Translational Sciences (NCATS), 2012).
Potency means the concentration at half of the fitted maximal effect.

The test is described as follows: qHTS Assay for Inhibitors of Hepatitis C Virus (HCV). The conditions noted are these: Huh7.5.1 HCVcc-Cre infection, luciferase reporter, 44 h; series mostly up to 41.8 µM. In short, it runs like this: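 Infectious HCV cell culture screen: compound-treated cells (1,000/well, pre-plated 4 h) are infected with HCVcc-Cre at roughly 0.5 moi and grown 44 h. Infection is quantified by luciferase signal after 15 min substrate incubation at room temperature.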
As to `CCN(C[C@H]1N[C@@](Cc2ccccc2)(C(=O)OC)[C@H]2C(=O)N(Cc3ccccc3)C(=O)[C@@H]12)C(=O)c1ccc(C)cc1`, the Potency entry was “inactive”.
Turning to `O=C(O)Cc1sc(-c2ccccc2)nc1-c1cccs1`, the Potency result is “inactive”.
Take `COc1cccc(NC(=O)COc2cccnc2[N+](=O)[O-])c1`: the Potency entry was “inactive”.
Then `COc1cc(C(=O)CCc2ccc3c(c2)OCO3)cc(OC)c1OC`, with 14.1 µM (active); and `CCC(O)CNc1nc(-n2nc(C)cc2C)nc2sc3c(c12)CC(C)(C)OC3` (centres undefined), with “inactive”.
The value for `Cc1c(C)n2c(SCC(=O)N3CCCC3)nnc2[nH]c1=O` was “inactive”; that for `CCCCn1c(N)c(N(CC(C)C)C(=O)c2ccc(-n3c(C)ccc3C)cc2)c(=O)[nH]c1=O` was “inactive”.
The value for `COc1ccc(C(=O)OCc2cc(=O)n3ccsc3n2)cc1F` was “inactive”.
Turning to `COc1ccc2[nH]c3c(c2c1)CCN1C(=O)C(CC(=O)NCCCN(C)C)C[C@H](C(=O)N2CCOCC2)[C@@]31CCC1CCCC1` (some centres undefined), the Potency entry is “inactive”.
On to `CCOC(=O)C[C@H]1c2ccc(C(F)(F)F)cc2S(=O)(=O)N1c1ccccc1`, for which the Potency result was “inactive”.
Then `CCN(CC)CCNC(=O)Cn1cnc2sc(C)c(S(=O)(=O)N3CCOCC3)c2c1=O`, with “inactive”.
Then `Cc1ccc(Nc2nc(CSc3nnc(-c4ccncc4)n3-c3ccccc3C)cs2)cc1`, with 10 µM (active); and `Cc1cccc(C(=O)NCCCN(C)CCCNC(=O)c2cccc(C)c2)c1`, with “inactive”.
The value for `CCOC(=O)C1=C(C)Nc2sc(C(=O)c3ccc(Br)cc3)c(N)c2C1c1ccc(C(=O)OC)cc1` (centres undefined) was 8.91 µM (active); that for `CN(CC(=O)Nc1ccc(F)c(F)c1F)C(=O)C1CC(=O)N(C2CCCC2)C1` (centres undefined) was “inactive”.
Regarding `c1ccc(-c2noc(-c3cccs3)n2)nc1`, the Potency entry is “inactive”.
The value for `CN(C)S(=O)(=O)c1ccc(N2CCCC2)c(C(=O)Nc2ccc(Br)cc2F)c1` was “inactive”; that for `COc1cc2c(cc1OC)C(c1ccc(C)o1)CC(=O)N2` (centres undefined) was “inactive”.
The value for `CC(C)(C)OC(=O)N1CCC(C(=O)Nc2cccc(C(=O)NCCc3ccccc3)c2)CC1` was 8.91 µM (active); that for `CC(=O)c1c(C)[nH]c(C(=O)OCC(=O)Nc2cc(S(=O)(=O)N3CCCCC3)ccc2C)c1C` was “inactive”; that for `COc1ccc(CS(=O)/C(Cl)=C(/Cl)C(=O)Nc2ccc(OC)nc2)cc1` (centres undefined) was 4.47 µM (active).
The value for `Cc1cc(C(=O)N/N=C/c2cc([N+](=O)[O-])cc(C)c2O)n[nH]1` was “inactive”.
In the case of `CCCOc1ccc(C(=O)CCC(=O)OC(C)C(=O)Nc2ccc(NC(C)=O)cc2)cc1` (centres undefined), the Potency entry was “inactive”.
Then `O=C1C=C(NS(=O)(=O)c2ccccc2)C(=O)c2ccccc21`, with “inactive”; and `CN(C)c1ccc(/C=C2\NC(=S)N(Cc3ccccc3)C2=O)cc1`, with “inactive”.
For `CCCN(C(=O)c1nc2nccc(C)n2n1)c1c(N)n(Cc2ccccc2)c(=O)[nH]c1=O`, the Potency entry was “inactive”.
In the case of `O=c1nc(NO)ccn1C1CCCO1` (centres undefined), the Potency result is “inactive”.
Then `CCOc1ccc(CC(=O)Nc2ccc(S(=O)(=O)Nc3cc(C)on3)cc2)cc1OCC`, with “inactive”.
Then `Cc1ccc(OCc2cc(C(=O)N(C)CCc3ccccc3)no2)cc1C`, with “inactive”.
